In the supplement of paper PMC13380429:

Key:
[1] = system: Vero E6 infected with SARS-CoV-2; test: morphology score (similarity to uninfected cells); higher = more like uninfected cells; details: 24 h
[2] = system: Vero E6 infected with SARS-CoV-2; test: SARS-CoV-2 infection rate relative to infected DMSO; higher = more infection, active = 60 or less; details: 24 h

Row | Compound | morphology score [1] | SARS-CoV-2 infection rate [2]
1 | Oc1c(I)cc(I)c(O)c1I [riodoxol] (10 µM) | 0.0583 | 107% (inactive)
2 | O=C(NCc1ccccc1)c1csc(Nc2ccncn2)n1 [thiazovivin] (0.833333 µM) | 0.654 | 99% (inactive)
3 | NC(=S)N/N=C/c1ncccc1N [triapine] (0.833333 µM) | 0.051 | 106% (inactive)
4 | O=C(c1c2ccccc2cc2ccccc12)N1CCC(N2CCC[C@@H](C(=O)N3CCOCC3)C2)CC1 (10 µM) | 0.0309 | 93.5% (inactive)
5 | CCOC(=O)c1ccccc1OC(=O)CCCCCCCC(=O)Oc1ccccc1C(=O)OCC (10 µM) | 0.166 | 100% (inactive)
6 | C#CC[C@H](c1nc2cc(Cl)ccc2c(=O)n1Nc1ccccc1)N(CCCN)C(=O)c1cccc(Cl)c1F (0.833333 µM) | -0.0173 | 112% (inactive)
7 | CC(C)n1nc(C#Cc2ccccc2)c2c(N)ncnc21 (10 µM) | 0.471 | 69.5% (inactive)
8 | O=C(O)[C@H](Cc1c[nH]c2ccccc12)N1C(=O)c2ccccc2C1=O (10 µM) | -0.0791 | 115% (inactive)
9 | N=C(N)NCCCC[C@@H]1NC(=O)CCSSC[C@@H](C(N)=O)NC(=O)[C@@H]2CCCN2C(=O)[C@H](Cc2c[nH]c3ccccc23)NC(=O)[C@H](CC(=O)O)NC(=O)CNC1=O [eptifibatide] (10 µM) | -0.125 | 118% (inactive)
10 | CO[C@@H]1COCC[C@@H]1N[C@@H]1CC[C@@](C(=O)N2CCc3ncc(C(F)(F)F)cc3C2)(C(C)C)C1 (10 µM) | -0.21 | 113% (inactive)
11 | CC(Oc1c(Cl)cccc1Cl)C1=NCCN1 (stereo unspecified) [lofexidine] (10 µM) | -0.13 | 102% (inactive)
12 | COc1ccccc1CN[C@H]1CCCN[C@H]1c1ccccc1 (10 µM) | 0.24 | 86% (inactive)
13 | CO/N=C1/C[C@@H](C(=O)NC[C@@H](O)c2ccccc2)N(C(=O)c2ccc(-c3ccccc3C)cc2)C1 [OT-R-antagonist-1] (10 µM) | 0.118 | 98.5% (inactive)
14 | O=C(O)C(=O)c1cn(Cc2ccccc2)c2ccc(-c3ccc(OC(F)(F)F)cc3)cc12 [tiplaxtinin] (10 µM) | 0.0476 | 106% (inactive)
15 | CNC(=O)c1ccccc1Nc1cc(Nc2ccc(N3CCOCC3)cc2OC)ncc1C(F)(F)F (10 µM) | -0.0543 | 111% (inactive)
16 | NS(=O)(=O)C#Cc1ccccc1 [pifithrin-mu] (0.833333 µM) | 0.168 | 92% (inactive)
17 | CCCCCCCCCCCCCCCC(=O)O[C@@H]1[C@@H](O)[C@@H](O)[C@@H]([C@H](NC(=O)[C@@H]2C[C@@H](CCC)CN2C)[C@H](C)Cl)O[C@@H]1SC [clindamycin-palmitate] (10 µM) | 0.0793 | 108% (inactive)
18 | NC(=O)c1ccc(N(C(N)=O)c2c(F)cccc2F)nc1-c1ccc(F)cc1F (10 µM) | -0.134 | 111% (inactive)
19 | CC1/C=C/C=C/C=C/C=C/C=C/C=C/C=C/C(OC2O[C@H](C)[C@@H](O)[C@H](N)[C@@H]2O)CC(O)C(C(=O)O)C(O)CC(=O)CC(O)CC(O)CC(O)CC(=O)CCCC(=O)CC(=O)OC1C(C)CC(C)C(O)CC(=O)c1ccc(N)cc1 (stereo partly specified) [candicidin] (0.833333 µM) | 0.198 | 100% (inactive)
20 | CC(=O)NC[C@H]1CN(c2ccc(N3CCOCC3)c(F)c2)C(=O)O1 [linezolid] (10 µM) | 0.0235 | 112% (inactive)
21 | CON [methoxyamine] (10 µM) | 0.192 | 99% (inactive)
22 | Clc1cccc(Cl)c1NC1=NCCN1 [clonidine] (10 µM) | 0.0616 | 100% (inactive)
23 | COc1ccc2nc3c(c(N)c2c1)CCCC3 [7-methoxytacrine] (10 µM) | 0.597 | 64.5% (inactive)
24 | Oc1ccc(OCc2ccccc2)cc1 [monobenzone] (10 µM) | -0.207 | 119% (inactive)
25 | CC(=O)Nc1cccc(O)c1 [metacetamol] (10 µM) | 0.0448 | 97% (inactive)
26 | COc1cc(OC)cc(C(=O)NNC(=O)Nc2cccc3ccccc23)c1 (10 µM) | 0.0721 | 105% (inactive)
27 | COc1nc(C)nc(Cl)c1NC1=NCCN1 [moxonidine] (10 µM) | 0.0753 | 102% (inactive)
28 | O=C(O)CCCCCCNC1c2ccccc2CCc2ccccc21 [amineptine] (10 µM) | 0.118 | 105% (inactive)
